From PubChem
Hits are enriched below; roughly 2.8% of the tested compounds scored in any of these assays.
pCIP destab: p/CIP protein destabilization; F442A p/CIP-EGFP cells, EGFP fluorescence, 16 h; decrease of EGFP signal, % at 10 µM; 0.01% of 290,000 active;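 active means EGFP signal decrease of at least 30% at 10 µM or well 3 SD below plate mean, unless failing retest; inactive means the rest, including hits failing retest or dose response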
PolyA inh: inhibitors of polyadenylation in S. cerevisiae; S. cerevisiae SKY197-pL101 polyadenylation reporter, beta-gal luminescence; efflux-impaired pdr1/pdr3 knockout yeast; score 100 = 6 SD above DMSO; activity score, % at 12 µM; 0.02% of 300,000 active; AID 1875;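 active means lowest replicate activity score at least 50, where 100 means six control SD above control mean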;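 further: yeast exposed to compound for 9 h at 30 °C; higher score means more reporter readthrough which indicates perturbed polyadenylation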
Platelet DG rel: modulates dense granule release in human platelets | inhibition, %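 (compounds screened at 7.5 µM in platelet-rich plasma)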 | human platelet-rich plasma, SFLLRN dense granule ATP release, luminescence | 0.22% of 300,000 active | AID 1663;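 active means mean replicate score, as percent of positive control, at or above 50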
AHR act: activators of human aryl hydrocarbon receptor; AHR-responsive luciferase reporter cells, luminescence; activation, % at 5 µM; P35869; 2.5% of 320,000 active; in the data active means activation above about 47%;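 further: 0% = vehicle wells and 100% = reference agonist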
HIF activator: HIF pathway transcriptional activation | U2OS HRE-luciferase reporter, luminescence; normalized: DMSO 0%, desferrioxamine 100% | activation, % at 7.5 µM (by protocol) | 0.32% of 300,000 active;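 active means mean activation of at least 10% of the iron chelator positive control signal, with at least half of replicates also reaching 10%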
Starred values were filed as active, the others as inactive; nt = not tested or not shown.

SMILES | pCIP destab | PolyA inh | Platelet DG rel | AHR act | HIF activator
Cn1c2ccccc2c(=O)c2ccc(C#Cc3ccccn3)cc21 | -5 | -13 | -1 | 4 | 0
COc1ccc2c(c1)CCC1C2=NN(/C(C)=C\C(C)=O)C1c1ccc(F)cc1 (centres undefined) | 2 | -8 | 5 | 60* | 1
CNC(=O)c1ccsc1NC(=O)c1ccc(Cl)s1 | -18 | -6 | 34 | 66* | 1
Cc1ccc(C)c(NC(=O)CN(C)S(=O)(=O)c2cccc3cccnc23)c1 | -8 | 8 | 2 | 5 | 0
O=C(Nc1ccc2c(c1)OCO2)N1CCN(c2ccc(F)cc2)CC1 | -13 | -4 | -11 | 58* | 3
CCC(=C(c1ccc(OC)cc1)c1ccc(OC)cc1)c1cn(CC(O)CN2CCN(C)CC2)c2ccccc12 (centres undefined) | 8 | nt | nt | 1 | nt
O=C(Nc1ccc(Cl)c(Cl)c1)Nc1ccccc1C(=O)O | -3 | 9 | 30 | 3 | 1
O=[N+]([O-])c1cc(N=Nc2ccc3ccccc3c2)ccc1O | -4 | 0 | 55* | 19 | -1
COc1ccc(C(=O)Nc2nc3cc4c(cc3s2)OCCO4)c(OC)c1 | -5 | -5 | 3 | -1 | 0
C#CCn1cc(Cl)cc(C(=O)Nc2ccccc2)c1=O | -17 | -3 | -4 | 62* | 0
COc1cc2cc(CN(Cc3cccs3)C(=S)Nc3ccc(C)cc3)c(=O)[nH]c2cc1OC | -6 | 15 | 14 | 50* | -1
COc1cccc(-c2cc3c(-n4cccc4)ncnc3o2)c1 | 0 | -30 | -2 | 56* | 1
Oc1c(C=C2N=c3ccccc3=N2)sc(=S)n1-c1ccc(F)cc1 | -12 | -13 | 10 | 15 | 0
COc1cccc(/C=N/NC(N)=S)c1OCc1ccccc1Cl | 10 | -4 | 0 | 50* | 0
COc1cc(OC)cc(C(=O)N[C@H](C(=O)NCc2ccco2)C(C)C)c1 | -14 | -5 | 8 | 0 | 0
O=C(/C=C/c1cccc([N+](=O)[O-])c1)NCc1cccnc1 | 1 | 15 | 8 | 63* | 0
CCOc1ccc(NC(=S)Nc2ccc(OCC)cc2)cc1 | 0 | -7 | 4 | 0 | 0
O=C(CN1CCCCC1)NCC(=O)Nc1ccc(F)c(F)c1F | nt | nt | nt | 0 | nt
Cc1ccc(Cl)cc1Nc1nc(-c2sc(NC(=O)c3ccco3)nc2C)cs1 | 2 | 16 | 9 | 28 | -1
CC(=O)NC(c1ccco1)c1ccc2cccnc2c1O (centres undefined) | 7 | 0 | -2 | -2 | 9
COc1cccc(-c2noc(-c3cccs3)n2)c1 | -10 | -9 | 11 | 48* | 1
CC(=O)c1cc2c(cc1NC(=O)c1ccc(Cl)cc1)OCCO2 | -3 | -20 | 8 | 17 | 2
CCOc1ccc(C(=O)NC2=NCCS2)cc1 | 9 | 4 | -4 | 43 | 1
Fc1ccccc1OCCCCN1CCCCC1 | 4 | 7 | 9 | -1 | 0
CCCCCC(=O)Nc1nc(C)c(-c2csc(Nc3ccc(Cl)cc3)n2)s1 | -5 | -21 | 9 | 65* | -3
SMILES | pCIP destab | PolyA inh | Platelet DG rel | AHR act | HIF activator
Cn1nc(-c2ccccc2)nc1-c1ccccc1 | nt | -12 | -4 | 48* | 4
CC(C)(C)c1cc(C(=O)N2CCN(c3ncccn3)CC2)ccn1 | -16 | -7 | 0 | 0 | 882*
O=C(Nc1ccccn1)c1cc2ccccc2cc1O | -19 | 1 | -2 | 68* | 3
CC(=NCc1cccnc1)C1=C(O)c2ccccc2C1=O | 6 | -1 | nt | 74* | 0
COc1ccccc1N1C(=O)C(Cl)=C(Nc2ccccc2O)C1=O | -8 | -10 | -1 | nt | 1
Cc1onc(-c2ccccc2Cl)c1C(=O)N1CCCCC1C (centres undefined) | -17 | 11 | -4 | 2 | -29
CCN1CCN(C(=O)c2cc3c(-c4ccc(Cl)cc4)nn(C)c3s2)CC1 | -8 | 3 | -4 | 64* | nt
NC(=O)c1ccccc1-c1nc(-c2ccccc2)no1 | 3 | 12 | -1 | 15 | 4
COc1ccc(C)cc1NC(=O)n1ncc2cc(Cl)ccc21 | -12 | -10 | 1 | 56* | -3
COC(=O)CNC(=O)COC(=O)c1ccc(OC)c([N+](=O)[O-])c1 | 2 | 14 | -5 | 0 | 0
